SARS PLpro yeast – qHTS of Yeast-based Assay for SARS-CoV PLP; S. cerevisiae expressing SARS-CoV PLpro, growth rescue; Potency, µM (top dose mostly 32.9 µM), inactives show top-dose activity, positive = growth rescue, usual class: activators; actives 0.19% (n = 330,000); AID 485353, 2010; note: 0% is about no effect; nearly all actives have a fitted effect of over 55% in size
NS1 inh – qHTS Assay for Inhibitors of Influenza NS1 Protein Function; Potency, µM (top dose mostly 46.1 µM), inactives show top-dose activity, positive = more growth; actives 0.4% (n = 270,000); AID 2326, 2010; note: actives are rising curves; nearly all actives have a fitted effect of over 50% in size
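Recovery from NS1-induced slow growth read by OD600 in budding yeast switched to galactose assay medium (pH 6.0, -URA) at 1:100 dilution. Compound 23 nl per well; the matching strain lacking NS1 serves as control.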
Pf growth 96h – Primary qHTS for delayed death inhibitors of the malarial parasite plastid, 96 hour incubation; actives 6.9% (n = 320,000); AID 504834, 2011; P. falciparum luciferase reporter growth, 96 h; Potency, µM (titrated, usually from 28.7 µM), inactives show top-dose activity change, negative = inhibition, usual class: inhibitors; active = well fitted inhibition curve with a large enough effect; inconclusive = small, poorly fitted or top-dose-only effect, or another doubt; inactive = no such curve, though single readings can be large or run the other way; note: % is set by controls: 0 for no effect and ±100 for the full control effect
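Plates of compound plus infected erythrocytes (2% hematocrit, 0.05% parasitemia final) incubate 96 hours, 37 C, 5% CO2. Detection reagent added; reduced luminescence from the parasites' luciferase reporter flags inhibition.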
Pf growth 48h – Primary qHTS for delayed death inhibitors of the malarial parasite plastid, 48 hour incubation; P. falciparum luciferase growth in erythrocytes, 48 h; Potency, µM (doses to about 28.7 µM), for the others: at the highest dose activity change, negative = inhibition, hits mostly inhibitors; actives 5.9% (n = 310,000); AID 504832, 2011; active = well fitted inhibition curve with a large enough effect; inconclusive = small, poorly fitted or top-dose-only effect, or another doubt; inactive = no such curve, though single readings can be large or run the other way; note: % is set by controls: 0 for no effect and ±100 for the full control effect
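Erythrocytes infected with P. falciparum carrying an integrated firefly luciferase reporter (2% hematocrit, 0.1% parasitemia final) were exposed to compounds in RPMI 1640 with 0.5% Albumax at 37 C, 5% CO2. Growth inhibition was scored as reduced luminescence.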
Starred values were filed as active, the others as inactive; ! = not confirmed by another sample. A selection: hits, their analogues and other compounds. The true share with any hit is near 10%. Unless noted, calls come from the whole dose curve. Potency is the fitted concentration of half-maximal effect.

How did CCc1noc(C)c1C(=O)Nc1ccc(Cl)c(S(=O)(=O)N2CCCCC2)c1 do in these assays?
SARS PLpro yeast: 1%; Pf growth 96h: inconclusive; Pf growth 48h: 9.3µM*

Results for CC(C)c1cc(=O)[nH]c(N2CCN(Cc3ccc4c(c3)OCO4)CC2)n1 ?
SARS PLpro yeast: 5%; NS1 inh: -1%; Pf growth 96h: 2%; Pf growth 48h: 27%

Results for COc1cc(NS(=O)(=O)c2ccc(C)cc2C)cc(OC)c1OC ?
SARS PLpro yeast: 13%; NS1 inh: 0%; Pf growth 96h: 3.3µM*; Pf growth 48h: 6.6µM*

How did Cn1c(C(=O)N2CCCC(C(=O)c3ccc(C(F)(F)F)cc3)C2)cc(=O)n(C)c1=O (stereo unspecified) do in these assays?
SARS PLpro yeast: -1%; NS1 inh: 5%; Pf growth 96h: inconclusive; Pf growth 48h: -7%

How did COC(=O)c1ccc(CN(C(=O)N2CCN(C)CC2)S(=O)(=O)c2ccc(C)cc2)cc1 do in these assays?
SARS PLpro yeast: 0%; Pf growth 96h: 41%; Pf growth 48h: 36%

Results for Cc1nc2ccc(NC(=O)C3CCN(S(=O)(=O)c4cccs4)CC3)cc2s1 ?
SARS PLpro yeast: -3%; NS1 inh: -3%; Pf growth 96h: 9.3µM*; Pf growth 48h: inconclusive

Results for COC(=O)c1cc2c(=O)n3ccccc3nc2n(Cc2cccnc2)c1=N ?
NS1 inh: 6%

Results for CCOC(=O)N1CCN(C(=O)CN(C)S(=O)(=O)c2ccc(Cl)cc2)CC1 ?
SARS PLpro yeast: 0%; NS1 inh: -2%; Pf growth 96h: inconclusive; Pf growth 48h: 22%

What do the screens show for `COc1ccc(S(=O)(=O)CCc2nnc(NC(=O)c3cccs3)s2)cc1`?
SARS PLpro yeast: -7%; NS1 inh: -6%; Pf growth 96h: 33%; Pf growth 48h: 2.3µM*

Results for O=C(CSc1nc(Nc2ccccc2)nc(N2CCOCC2)n1)Nc1cccc([N+](=O)[O-])c1 ?
SARS PLpro yeast: 2%; NS1 inh: -1%; Pf growth 96h: inconclusive; Pf growth 48h: inconclusive

What do the screens show for `CCN1C(=S)N[C@@H](CCc2ccccc2)C(C(=O)OC)=C1C`?
SARS PLpro yeast: 1%; NS1 inh: 5%; Pf growth 96h: 9.3µM*; Pf growth 48h: inconclusive

Results for O=C(c1ccc2ncsc2c1)N1CCN(c2cccc(C(F)(F)F)c2)CC1 ?
SARS PLpro yeast: -2%; Pf growth 96h: inconclusive; Pf growth 48h: 0%

How did CC(NCc1ccc(Cl)cc1)C(O)c1ccccc1 (stereo unspecified) do in these assays?
SARS PLpro yeast: -2%; NS1 inh: 12%; Pf growth 96h: 3.7µM*; Pf growth 48h: 2.6µM*

How did CC(=O)c1cccc(N(C(=O)CNC(=O)c2cccs2)C(C(=O)NCC2CCCO2)c2ccccc2)c1 (stereo unspecified) do in these assays?
SARS PLpro yeast: -1%; NS1 inh: 1%; Pf growth 96h: 0%; Pf growth 48h: inconclusive

How did COc1cc(/C=C2/SC(=S)N(CC(=O)O)C2=O)ccc1OCC(=O)Nc1ccc(C)c(C)c1 do in these assays?
SARS PLpro yeast: 2%; NS1 inh: 24%; Pf growth 96h: 15%; Pf growth 48h: inconclusive

How did CCC(C)C(=O)Nc1nnc(CCc2ccccc2)s1 (stereo unspecified) do in these assays?
SARS PLpro yeast: 1%; NS1 inh: -29%; Pf growth 96h: 63%; Pf growth 48h: 38%

Results for CCCn1c(N)c(N2CCCCC2)c(=O)n(CC(=O)Nc2ccccc2C(F)(F)F)c1=O ?
SARS PLpro yeast: -19%

How did OCCN1CCN(CCCc2c3c(cc4c2CCC4)CCC3)CC1 do in these assays?
SARS PLpro yeast: -12%; NS1 inh: -3%; Pf growth 96h: 12µM*; Pf growth 48h: 12µM*

How did O=C(NC1CCSc2ccccc21)c1cc(S(=O)(=O)N2CCOCC2)ccc1Cl (stereo unspecified) do in these assays?
SARS PLpro yeast: 2%; Pf growth 96h: -8%; Pf growth 48h: inconclusive

What do the screens show for `Cc1ccc(-c2[nH]ncc2CNCCc2cnn(-c3ccccc3)c2)cc1C`?
SARS PLpro yeast: -2%; NS1 inh: 9%; Pf growth 96h: inconclusive; Pf growth 48h: 13µM*

What do the screens show for `CCn1c(=O)n(CC)c2cc(N3CCCC3)c(NC(=O)c3ccccc3F)cc21`?
SARS PLpro yeast: 7%; NS1 inh: -6%; Pf growth 96h: 1.3µM*; Pf growth 48h: inconclusive

How did COCCN(Cc1ccccc1)C(=O)C1CCN(S(=O)(=O)c2ccc3c(c2)OCCO3)CC1 do in these assays?
SARS PLpro yeast: 1%; Pf growth 96h: 12µM*; Pf growth 48h: inconclusive

What do the screens show for `O=C(Cc1cccs1)N1CCCC(c2nc3c(nnn3Cc3ccc(F)cc3)c(=O)[nH]2)C1` (stereo unspecified)?
SARS PLpro yeast: 0%; NS1 inh: -1%; Pf growth 96h: -17%; Pf growth 48h: inconclusive

What do the screens show for `Cc1ccc(C)c(NC(=O)c2ncn[nH]2)c1`?
SARS PLpro yeast: -5%; NS1 inh: 7%; Pf growth 96h: -9%; Pf growth 48h: 2%

Results for CCc1ccc(C(=O)CN2C(=O)NC3(CCc4ccccc43)C2=O)cc1 (stereo unspecified) ?
SARS PLpro yeast: -4%; Pf growth 96h: inconclusive; Pf growth 48h: -8%

What do the screens show for `NCCCn1c(C(=O)c2cc(Cl)c(N)c(Cl)c2)c2ccc(C(F)(F)F)cc2[n+]1[O-]`?
SARS PLpro yeast: 4%; Pf growth 96h: inconclusive; Pf growth 48h: 6.6µM*

How did COc1cc2ncnc(NCc3ccccc3C)c2cc1OC do in these assays?
SARS PLpro yeast: 1%; NS1 inh: -2%; Pf growth 96h: 13µM*; Pf growth 48h: 15µM*

Results for COc1ccc(NC(=O)C(=O)c2cn(CC(=O)N3CCCC3)c3ccccc23)cc1OC ?
SARS PLpro yeast: -3%; NS1 inh: -6%; Pf growth 96h: inconclusive; Pf growth 48h: -24%

What do the screens show for `Cc1nonc1NC(=O)OCCN1CCOC1=O`?
SARS PLpro yeast: 2%; NS1 inh: 4%; Pf growth 96h: 6.6µM*; Pf growth 48h: inconclusive

How did COC(=O)c1cccc(C23CC4(C2)[C@H](CN(Cc2cccnc2)[C@@H]4c2ccccc2)C3c2ccccc2)c1 (stereo partly specified) do in these assays?
SARS PLpro yeast: -6%; NS1 inh: -2%; Pf growth 96h: 5.9µM*; Pf growth 48h: 12µM*

How did CCc1ccc(Cn2nnc(C(=O)Nc3ccc(OC)cc3OC)c2N)cc1 do in these assays?
SARS PLpro yeast: -3%; NS1 inh: 2%; Pf growth 96h: 7.4µM*

Results for COc1cccc(N2CCN(C(=O)c3cccnc3)CC2)c1 ?
SARS PLpro yeast: 6%; NS1 inh: 13%; Pf growth 48h: -13%

What do the screens show for `CN1C(=O)c2ccc(NC(=O)CCS(=O)(=O)c3ccccc3)cc2C1=O`?
SARS PLpro yeast: -4%; Pf growth 96h: 19%; Pf growth 48h: 9%

Screening results from PubChem.
